High-throughput results as filed in PubChem.
SARS PLpro yeast-1: qHTS of Yeast-based Assay for SARS-CoV PLP; S. cerevisiae expressing SARS-CoV PLpro, growth rescue; Potency, µM (doses to about 32.9 µM), most hits filed as activators; 330,000 tested, 0.19% active; AID 485353, 2010; calls by dose curve; also: nearly all actives have a fitted effect of over 55% in size
Sm TGR block: qHTS Assay for the Inhibitors of Schistosoma Mansoni Peroxiredoxins. 360,000 tested, 3% active. AID 485364, 2010. Potency, µM (highest dose often 114 µM), most hits filed as inhibitors. purified TGR, DTNB reduction, TNB absorbance 405 nm; active = well fitted inhibition curve with a large enough effect; inconclusive = small, poorly fitted or top-dose-only effect; inactive = no such curve, though single readings can be large or run the other way; also: nearly all actives have a fitted effect of over 60% in size
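Kinetic colorimetric format: TGR-catalysed, NADPH-driven DTNB reduction monitored via TNB absorbance. Enzyme dispensed at 20 nM; compound exposure 15 min at room temperature before reaction start.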
SARS PLpro yeast-2: qHTS of Yeast-based Assay for SARS-CoV PLP: Hit Validation. yeast expressing SARS-CoV PLpro, growth phenotype rescue. calls only. AID 652038, 2013. shares compounds with SARS PLpro yeast-1. 1,000 tested, 19% active; call rule not given here
Of the large screens only hits and unclear results are named; the others gave an inactive call (follow-up assays come after a bar, where shown). The list is not random: actives were taken first. Their share in the collection is about 3%.

COC/C=C/C1=CC2=CC(=O)C(C)(OC(=O)c3cnc4ccccc4n3)C(=O)C2=CN1CCCCO (centres undefined)	none
O=C(Cn1c(NCCO)nc2ccccc21)NCCc1ccc(F)cc1	SARS PLpro yeast-1 inconclusive | SARS PLpro yeast-2 inactive
O=C(CSc1nc2ccsc2c(=O)n1-c1ccc(Br)cc1)NCc1ccccc1	none (no result: SARS PLpro yeast-1)
CCNC(=O)c1cnc2sc(N3CCC(C)CC3)nn2c1=O	none (no result: SARS PLpro yeast-1)
Cc1ccc(N2C(=O)c3ccccc3C2C(=O)c2ccc(O)cc2O)cc1 (centres undefined)	Sm TGR block inconclusive
CC1(OC(=O)C2CCCC2)C(=O)C=C2C=C(c3ccsc3)N(Cc3ccccc3)C=C2C1=O (centres undefined)	none
S=C(NCc1ccccc1)N/N=C/c1cccs1	SARS PLpro yeast-1 5.6µM | SARS PLpro yeast-2 active
CCOc1ccccc1CNC(=O)c1cc2c(=O)n(Cc3cccnc3)ccc2nc1C	none (no result: SARS PLpro yeast-1)
COc1cccc(-n2c(SCc3cc(=O)oc4cc(O)c(O)cc34)nc3ccccc3c2=O)c1	SARS PLpro yeast-1 14µM | SARS PLpro yeast-2 inactive
COc1cc(Cc2ccc(N)c(OC)c2)ccc1N	none
COC(=O)CN1C(=O)[C@H]2[C@@H](c3ccc(C)o3)N3C(=O)CN(Cc4ccccc4)C(=O)[C@@]3(Cc3ccccc3)[C@H]2C1=O	Sm TGR block inconclusive
Cc1ncccc1C(=O)N1CCCC(C(=O)c2ccc3c4c(cccc24)CC3)C1 (centres undefined)	none
CCCCN1C(=O)CC(Nc2ccc(CC)cc2)C1=O (centres undefined)	Sm TGR block inconclusive
CCCN(CCC)CCNC(=O)C1CCCN(S(=O)(=O)c2cccc3nsnc23)C1 (centres undefined)	none (no result: SARS PLpro yeast-1)
Cc1ccc(Nc2nnc(SC(C)C(=O)Nc3c(C)n(C)n(-c4ccccc4)c3=O)s2)cc1 (centres undefined)	SARS PLpro yeast-1 2.8µM | SARS PLpro yeast-2 inactive
Cn1c2ccccc2c(=O)c2cc(C#Cc3cccc(N)c3)ccc21	none
CCOC(=O)N1CCN(C(=O)c2ccc(N3C(=O)CCC3=O)cc2)CC1	none
CCCOc1ccc(N2C(=O)CC(NCCNc3ccc(S(=O)(=O)CC)cc3)C2=O)cc1 (centres undefined)	Sm TGR block inconclusive
CCOc1ccc(C2c3[nH]c4ccccc4c3CCN2C(=O)CSc2ccccc2)cc1 (centres undefined)	none (no result: SARS PLpro yeast-1)
COc1cccc(-n2ccnc2SCC(=O)Nc2cccc3ccccc23)c1	none (no result: SARS PLpro yeast-1)
O=C(CSc1nnc(Cc2ccccc2)n1Cc1ccco1)NC1CCCC1	Sm TGR block inconclusive
COc1cc(C(=O)NC2CCN(Cc3nnnn3Cc3cccs3)CC2)cc(OC)c1OC	SARS PLpro yeast-1 4µM | SARS PLpro yeast-2 inactive
CCc1nc(Nc2ccc(OC)c(OC)c2)c2nnn(Cc3ccccc3Cl)c2n1	SARS PLpro yeast-1 18µM | SARS PLpro yeast-2 active
COc1cccc(N=CC2=C(O)CC(C)(C)CC2=O)c1	none (no result: SARS PLpro yeast-1) | SARS PLpro yeast-2 inactive
CCOc1ccc(CN2C(=O)c3ccccc3Sc3ccc(C(=O)NC4CCC(C)CC4)cc32)cc1 (centres undefined)	none (no result: SARS PLpro yeast-1)
CCN(CC)CCCNC(=O)c1ccccc1C	none
Cc1nnsc1C(=O)N/N=C/c1ccc2ccccc2c1O	SARS PLpro yeast-1 1µM | SARS PLpro yeast-2 inactive
O=C(CN1C(=O)NC2(CCCC2)C1=O)N1CCN(S(=O)(=O)c2cccc(F)c2)CC1	none (no result: SARS PLpro yeast-1) | SARS PLpro yeast-2 inactive
COCc1cc(=O)n2[nH]c(-c3ccco3)cc2n1	none
Cc1cc(C)c(NC(=O)Cn2c(=O)n(CCC(=O)N3CCc4ccccc4C3)c(=O)c3ccccc32)c(C)c1	none (no result: SARS PLpro yeast-1)
O=C(CSc1oc(-c2ccc(F)cc2)nc1S(=O)(=O)c1ccc(F)cc1)NCC1CCCO1 (centres undefined)	SARS PLpro yeast-1 inconclusive | SARS PLpro yeast-2 inactive
O=C(CN1CCCCC1)c1ccc(OC(F)F)cc1	SARS PLpro yeast-1 inconclusive | SARS PLpro yeast-2 inactive
CCCn1c(/C=C/c2ccccc2)nc2ccccc21	none
CC1CCCCC1NC(=O)NC(=O)CCl (centres undefined)	SARS PLpro yeast-1 inconclusive, Sm TGR block 14µM | SARS PLpro yeast-2 active
CCCCC(=O)NNC(=S)NC(=O)CCC	SARS PLpro yeast-1 16µM | SARS PLpro yeast-2 inactive
CC(=O)Nc1ccc(NC(=O)CCn2c(=S)oc3ccccc32)cc1	none
Cn1c(SCc2ccc(Cl)cc2)nnc1C1CC1	none
Cc1ccc2oc(=O)c3cc(C(=O)Nc4ccc(F)cc4F)sc3c2c1	none (no result: SARS PLpro yeast-1)
O=C(COC(=O)CC1CCCC1)Nc1cccc(F)c1	SARS PLpro yeast-1 inconclusive | SARS PLpro yeast-2 inactive
COc1ccccc1-c1nnn(CC#N)n1	SARS PLpro yeast-1 inconclusive | SARS PLpro yeast-2 inactive
CCN(CC)S(=O)(=O)c1cc(-c2nnc(Nc3ccc(OC)c(C(N)=O)c3)c3ccccc23)ccc1C	none (no result: SARS PLpro yeast-1)
Cc1cc(NC(=O)CCCn2c(C)c3cnn(-c4ccccc4)c(=O)c3c2C)ccc1Br	none (no result: SARS PLpro yeast-1)
CCOc1ccccc1NC(=O)Cn1c(=O)n(-c2ccc(F)cc2)c(=O)c2c3c(sc21)CN(C(C)=O)CC3	none (no result: SARS PLpro yeast-1)
COc1nc(Cl)cn(-c2ccc(C)cc2)c1=O	none
COc1ccc(CCNC(=O)/C=C/C(=O)O)cc1	none (no result: Sm TGR block)
